# In the antibiotic and cytotoxicity screens of Wong et al. (2023):
# Out of some 39,000 compounds screened, about 3,300 (8.5%) were called active. For the sample, actives were picked, then their nearest neighbours and some compounds at random.
# System: HepG2
# Assay: cytotoxicity call (relative viability < 0.9)
# Conditions: 10 µM
row,Compound,cytotoxicity call
1,Cc1coc(C)c1C(=O)O[C@@H]1O[C@@H](C)[C@H](O)[C@@H](O)[C@H]1O,active
2,C[C@@H]1CN([C@@H](C)CO)C(=O)c2cc(NS(=O)(=O)c3ccc(F)cc3)ccc2O[C@@H](C)CCCCO[C@@H]1CN(C)C(=O)Cc1ccccc1,inactive
3,C[C@H]1CN([C@@H](C)CO)C(=O)Cc2cc(NC(=O)Cn3cnnn3)ccc2O[C@H]1CN(C)Cc1ccc(Oc2ccccc2)cc1,inactive
4,C[C@@H]1CN([C@@H](C)CO)C(=O)Cc2cc(NC(=O)C3CC3)ccc2O[C@@H]1CN(C)S(=O)(=O)c1cccs1,inactive
5,COc1ccc(S(=O)(=O)Nc2ccc3c(c2)C(=O)N([C@H](C)CO)C[C@@H](C)[C@H](CN(C)Cc2ccc(-c4ccccc4)cc2)O3)cc1,inactive
6,CN(C)C(=O)C[C@@H]1CC[C@@H]2[C@@H](COc3ccc(NS(=O)(=O)c4cccc(F)c4)cc3C(=O)N2C)O1,inactive
7,Cc1noc(C)c1NC(=O)Nc1cccc2c1O[C@@H](CN(C)Cc1ccc(C(=O)Nc3ccccc3N)cc1)[C@H](C)CN([C@@H](C)CO)C2=O,inactive
8,C[C@@H]1CN([C@@H](C)CO)C(=O)c2cccc(NC(=O)c3nc4ccccc4s3)c2O[C@@H]1CN(C)Cc1ccc(Oc2ccccc2)cc1,inactive
9,CC[C@H](C(=O)N1CCCC[C@H]1C(=O)O[C@H](CCc1ccc(OC)c(OC)c1)c1cccc(OCC(=O)NCCNC(=O)COc2cccc([C@@H](CCc3ccc(OC)c(OC)c3)OC(=O)[C@@H]3CCCCN3C(=O)[C@@H](CC)c3cc(OC)c(OC)c(OC)c3)c2)c1)c1cc(OC)c(OC)c(OC)c1,inactive
10,O=C(O)C(O)C(O)C(OC1OC(CO)C(O)C(O)C1O)C(O)CO (stereo not drawn),inactive
11,COc1ccc(S(=O)(=O)Nc2ccc3c(c2)C(=O)N([C@H](C)CO)C[C@H](C)[C@H](CN(C)S(=O)(=O)c2ccc(F)cc2)O3)cc1,inactive
12,C[C@@H]1CN([C@H](C)CO)C(=O)CCCn2nncc2CO[C@@H]1CN(C)C(=O)CCCN(C)C,inactive
13,C[C@@H]1CCCCO[C@@H](CN(C)Cc2ccc(C(F)(F)F)cc2)[C@@H](C)CN([C@H](C)CO)C(=O)c2cc(NC(=O)CCCN(C)C)ccc2O1,inactive
14,C[C@H](CO)N1C[C@H](C)[C@@H](CN(C)Cc2cccc3c2OCCCO3)OCc2ccccc2-c2c(n(C)c3ccccc23)C1=O,inactive
15,Cc1ccc(S(=O)(=O)Nc2ccc3c(c2)C(=O)N([C@H](C)CO)C[C@H](C)[C@@H](CN(C)C(=O)Nc2ccc(C(F)(F)F)cc2)OCCCC[C@H](C)O3)cc1,inactive
16,CN1CCN(C(=O)C[C@H]2CC[C@@H]3[C@@H](COc4ccc(NC(=O)C5CCCCC5)cc4C(=O)N3C)O2)CC1,inactive
17,CNS(=O)(=O)c1ccc(Cl)c(C(N)=O)c1,inactive
18,O=C(C[C@H]1C[C@@H]2c3cc(NS(=O)(=O)c4ccc(F)cc4)ccc3O[C@@H]2[C@H](CO)O1)NCc1ccc(Oc2ccccc2)cc1,inactive
19,COc1ccc(COCC23Oc4ccccc4[C@H]([C@H]2CO)n2c(c4c(c(C(C)=O)c2=O)C(=O)N(C)C4=O)N3C)cc1,inactive
20,C[C@@H]1CCCCO[C@H](CN(C)C(=O)C2CCCCC2)[C@H](C)CN([C@@H](C)CO)C(=O)c2cc(NS(=O)(=O)c3ccc(Cl)cc3)ccc2O1,inactive
21,C[C@@H]1CN([C@H](C)CO)C(=O)c2cccc(NC(=O)NC3CCCCC3)c2O[C@@H]1CN(C)Cc1ccc(Cl)c(Cl)c1,inactive

row,Compound,cytotoxicity call
1,C=CCOC(=O)[C@@H]1[C@H]2C(=O)O[C@H](c3ccccc3)[C@H](c3ccccc3)N2[C@H](c2ccc(OCCOC(=O)[C@@H]3C[C@@H]4C(=O)N[C@@H](CCCCNC(C)=O)C(=O)N4[C@@H]3c3ccc(O)cc3)cc2)[C@@]12C(=O)Nc1ccccc12,inactive
2,COc1ccccc1S(=O)(=O)N1C[C@@H](O)COC[C@@H]2O[C@H](CC(=O)O)CC[C@H]21,inactive
3,COc1ccc(S(=O)(=O)Nc2ccc3c(c2)C(=O)N([C@H](C)CO)C[C@H](C)[C@@H](CN(C)C(=O)CCC(F)(F)F)OCCCC[C@H](C)O3)cc1,inactive
4,C[C@H]1CN([C@@H](C)CO)C(=O)c2cc(NS(=O)(=O)c3cccs3)ccc2O[C@H]1CN(C)S(=O)(=O)c1ccccc1,inactive
5,C[C@H]1CN([C@@H](C)CO)C(=O)c2cc(NC(=O)Cc3cn(C)c4ccccc34)ccc2O[C@H]1CN(C)Cc1ccc(-c2ccccc2)cc1,inactive
6,Cc1ccc(S(=O)(=O)N(C)C[C@H]2Oc3ccc(NC(=O)Cn4cnnn4)cc3CC(=O)N([C@H](C)CO)C[C@H]2C)cc1,inactive
7,C1CC(N2CCNCC2)C1,inactive
8,O=C(/C=C/c1cccc(-c2cn(CC(=O)N3CCC4(CC3)C(=O)NCN4c3ccccc3)nn2)c1)NO,inactive
9,C[C@@H]1CN([C@H](C)CO)C(=O)c2cc(NC(=O)CCC(F)(F)F)ccc2O[C@@H]1CN(C)Cc1ccc(-c2ccccc2)cc1,inactive
10,Cc1ccnc(NC(=O)Cn2cnc3c2c(=O)n(C)c(=O)n3C)n1,inactive
11,C[C@H]1CN([C@@H](C)CO)C(=O)c2cccc(NC(=O)Nc3ccc(C(F)(F)F)cc3)c2O[C@@H]1CN(C)CC1CCCCC1,active
12,C[C@@H]1CN([C@@H](C)CO)C(=O)c2cc(NS(=O)(=O)c3cccs3)ccc2O[C@H]1CN(C)S(=O)(=O)c1ccc(F)cc1,inactive
13,O=C(O)c1ccc[nH]1,inactive
14,CC1C=CC=CC=CC=CC=CC=CC=CC(OC2OC(C)C(O)C(N)C2O)CC2OC(O)(CC(O)CC(O)C(O)CCC(O)CC(O)CC(=O)OC(C)C(C)C1O)CC(O)C2C(=O)O (stereo not drawn),inactive
15,O=C(NO)c1ccncc1,inactive
16,Cc1ccc2c(Cl)cc(Cl)c(O)c2n1,inactive
17,C[C@@H]1CN([C@H](C)CO)S(=O)(=O)c2ccc(C#Cc3ccccc3)cc2O[C@@H]1CN(C)S(=O)(=O)c1cn(C)cn1,inactive
18,CN(C)CC(=O)N1[C@@H](CO)[C@H](c2ccc(C3=CCCC3)cc2)C12CN(S(=O)(=O)Cc1ccccc1)C2,inactive
19,CSC(=N)NCCC[C@@H](N)C(=O)O,inactive
20,C[C@@H]1CN([C@H](C)CO)C(=O)c2cc(NC(=O)Nc3ccc(C(F)(F)F)cc3)ccc2O[C@@H]1CN(C)S(=O)(=O)c1ccc(F)cc1,active
21,O=C(C[C@H]1CC[C@H]2[C@@H](COC[C@@H](O)CN2Cc2cc(F)ccc2F)O1)N[C@H]1CCN(Cc2ccccc2)C1,active

row,Compound,cytotoxicity call
1,C[C@@H]1CN([C@H](C)CO)C(=O)Cc2cc(NC(=O)NC3CCCCC3)ccc2O[C@H]1CN(C)Cc1ccc(Oc2ccccc2)cc1,inactive
2,COc1ccc2c3c([nH]c2c1)[C@H](CO)N(C[C@]13CN(CCc2ccccc2)C1)C(=O)CN1CCOCC1,inactive
3,C[C@H]1CCCCO[C@@H](CN(C)S(=O)(=O)c2ccc(F)cc2)[C@@H](C)CN([C@@H](C)CO)C(=O)c2cc(NC(=O)CCC(F)(F)F)ccc2O1,inactive
4,O=C(C[C@H]1CC[C@H]2[C@@H](COC[C@H](O)CN2C(=O)Nc2cccc(Cl)c2)O1)NCc1ccccc1F,inactive
5,COc1ccc(NC(=O)Nc2ccc3c(c2)C(=O)N([C@@H](C)CO)C[C@H](C)[C@@H](CN(C)S(=O)(=O)c2cccs2)OCCCC[C@@H](C)O3)cc1,active
6,C[C@@H]1CN([C@H](C)CO)C(=O)c2cc(NC(=O)Nc3ccccc3)ccc2O[C@@H]1CN(C)Cc1ccc(-c2ccccc2)cc1,active
7,C[C@@H]1CCCCO[C@H](CN(C)C(=O)Nc2ccc(C(F)(F)F)cc2)[C@@H](C)CN([C@@H](C)CO)C(=O)c2cc(NC(=O)Nc3ccccc3)ccc2O1,active
8,COC(=O)CCCCCNc1n[nH]c(=O)[nH]c1=O,inactive
9,C[C@@H]1CN([C@@H](C)CO)C(=O)c2cc(NC(=O)NC3CCCCC3)ccc2O[C@@H](C)CCCCO[C@@H]1CN(C)S(=O)(=O)c1ccc(Cl)cc1,inactive
10,C[C@@H]1CCCCO[C@H](CN(C)Cc2ccncc2)[C@@H](C)CN([C@H](C)CO)C(=O)c2cc(NC(=O)Nc3ccccc3)ccc2O1,inactive
11,C[C@H]1CN([C@@H](C)CO)C(=O)c2cc(C#Cc3cccnc3)cnc2O[C@@H]1CN(C)S(=O)(=O)c1ccccc1F,inactive
12,C[C@@H]1CCCCO[C@H](CN(C)Cc2ccc(C(=O)O)cc2)[C@@H](C)CN([C@H](C)CO)C(=O)c2cc(NC(=O)C3CCCCC3)ccc2O1,inactive
13,C[C@H](CO)N1C[C@H](C)[C@H](CN(C)Cc2ccc(C(=O)Nc3ccccc3N)cc2)Oc2c(NS(C)(=O)=O)cccc2C1=O,inactive
14,CC(C)NC(=O)Nc1ccc2c(c1)C(=O)N([C@@H](C)CO)C[C@@H](C)[C@@H](CN(C)C(=O)Nc1cccc3ccccc13)OCCCC[C@@H](C)O2,inactive
15,C[C@@H]1CN([C@H](C)CO)C(=O)c2cc(NC(=O)Cc3ccccc3)ccc2O[C@@H](C)CCCCO[C@H]1CN(C)Cc1ccc(C(F)(F)F)cc1,active
16,C[C@@H]1CN([C@H](C)CO)C(=O)c2cccc(NC(=O)c3ccncc3)c2O[C@H]1CN(C)S(=O)(=O)c1cn(C)cn1,inactive
17,Cc1ccc(S(=O)(=O)Nc2ccc3c(c2)C(=O)N([C@@H](C)CO)C[C@@H](C)[C@@H](CN(C)Cc2ccc(Oc4ccccc4)cc2)O3)cc1,active
18,C[C@H](CO)N1C[C@H](C)[C@H](CN(C)C(=O)C2CCC2)Oc2cc(C#Cc3ccncc3)ccc2S1(=O)=O,active
19,C[C@H]1CCCCO[C@@H](CN(C)C(=O)Nc2ccc(F)cc2)[C@@H](C)CN([C@@H](C)CO)C(=O)c2cc(NC(=O)Nc3ccccc3)ccc2O1,inactive
20,CC(C)NC(=O)Nc1ccc2c(c1)CC(=O)N([C@@H](C)CO)C[C@@H](C)[C@H](CN(C)S(=O)(=O)c1ccc(Cl)cc1)O2,inactive
